# Experimental data from PubChem BioAssay AID1259311 (ICCB-Longwood Screening Facility, Harvard Medical School, 2017).
# “And” between values parts separate entries of the source, which are not always exact repeats. Equal values may be shown once. The campaign covered roughly 330,000 compounds. About 1,100 (0.33%) were called active. For the sample, actives were picked, then their nearest neighbours and some compounds at random. Unmarked numbers belong to inactive results. Cut-off read from the data, not from the text of the source: active = inhibition above about 85%; inactive = the rest.
# Assay: growth inhibition of S. aureus RN4220, primary screen, OD600 (AID 1259311);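 note: plate controls were untreated cells for no effect and reference antibiotic for full effect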
# Details: OD600, 16 h, active compounds read high
row,Structure (SMILES),inhibition
1,CC1CN(C(C)CO)C(=O)c2cccc(NC(=O)c3ccc(-c4nccs4)cc3)c2OC1CN(C)C(=O)NC1CCCCC1 (centres undefined),4.31%
2,CC(C)(C)OC(=O)C1=C(CO)CS[C@@H]2[C@H](NC(=O)Cc3ccccc3)C(=O)N12,99.2% (active)
3,Cc1ccc(NC(=O)CN2C(=O)SC(=Cc3cccn3-c3cccc(C(=O)O)c3)C2=O)cc1C,8.73%
4,O=C(O)C(c1ccccc1)N1C(=O)/C(=C\c2ccc(-c3cccc(Cl)c3)o2)SC1=S (centres undefined),95.5% (active)
5,CCc1ccc2c(c1)C1(NN=C(c3ccccc3)S1)C(=O)N2 (centres undefined),92.6% (active)
6,COc1c(O)ccc(C=NNC(=O)c2ccc3c(c2)OCCO3)c1[N+](=O)[O-],0.97%
7,CC(=O)c1cccc(NC(=O)C2COc3ccccc3O2)c1 (centres undefined),4.71%
8,Cc1cc(C(=O)CCl)c(C)n1CC1COc2ccccc2O1 (centres undefined),93.5% (active)
9,CCN1/C(=C/c2ccc3ccc(C)cc3[n+]2CC)Sc2ccccc21,100% (active)
10,CCOc1cccc(-c2c(C(=O)NN=Cc3ccc(C)o3)nnn2-c2nonc2N)c1,4.52%
11,COc1ccc(CC(O)=C(C#N)c2nc3ccccc3[nH]2)cc1OC,-2.45%
12,COc1ccc(C2CC(=O)C=C(c3ccc(C)cc3)C2)cc1 (centres undefined),5.1%
13,Cc1ccsc1C(=O)OCC(=O)c1cc(C)n(CC2CCCO2)c1C (centres undefined),2.84%
14,Cc1nnc(SCc2cc(=O)[nH]c(N3CCN(Cc4ccccc4)CC3)n2)s1,1.62%
15,O=C(Nc1ccccc1C(=O)Nc1ccncc1)c1ccc([N+](=O)[O-])cc1,3.63%
16,CCOC(=O)NN=C(C)/C=C/c1ccco1,-0.0294%
17,O=S(=O)(NN=Cc1cccc(F)c1)c1ccccc1,29.9%
18,Cc1ccc(C=NNC(=O)Cc2cccn2C)cc1,1.44%
19,S=c1[nH]nc(C2CCCCC2)n1N=C/C=C/c1ccccc1,3.47%
20,C1=CC2CCN(Cc3ccccc3)Cc3cccc(c32)C1 (centres undefined),4.59%
21,Cc1ccc(NCC(=O)NN=Cc2ccc([N+](=O)[O-])o2)cc1,7.24%
22,CC(Oc1ccc2ccccc2c1)C(=O)NNC(=S)NC(=O)c1ccco1 (centres undefined),92.3% (active)
23,CCCCC1CC1C(NC(=O)c1ccco1)c1ccccc1C(F)(F)F (centres undefined),6.05%

row,Structure (SMILES),inhibition
1,Cc1ccc(OCC(=O)NNC(=S)NCc2ccccc2)cc1,3.38%
2,C#CCOCCOCCOCCNc1nc(N2CCN(C(=O)C(CCCCN)n3cc(CCC(=O)O)nn3)CC2)nc(N2CCN(C(=O)C(C(C)O)n3cc(CCCCN)nn3)CC2)n1 (centres undefined),-0.306%
3,O=C(/C=C/c1ccc([N+](=O)[O-])o1)NNC(=O)c1ccc(F)cc1,99.6% (active)
4,COc1c(N2CCN(C(=S)Nc3ccccc3F)C(C)C2)c(F)cc2c(=O)c(C(=O)O)cn(C3CC3)c12 (centres undefined),99.8% (active)
5,C/[N+]([O-])=C\c1ccc([N+](=O)[O-])o1,97.6% (active)
6,Cn1c(NN=Cc2ccccc2)nc2sc3c(c2c1=O)CCC3,6.77%
7,Cc1cccc(OCC(=O)NC2CC(C)(C)NC(C)(C)C2)c1,-1.7%
8,CC(=O)Nc1cccc(C(C)=NNc2ccc(S(=O)(=O)Nc3ccccc3C(=O)O)cc2[N+](=O)[O-])c1,-10.1%
9,COc1ccc(C(=O)NN=Cc2ccc(OC)c(CN3CCCc4ccccc43)c2)cc1,0.711%
10,O=C(CN1C(=O)C(=Cc2ccc(C(F)(F)F)cc2)Sc2ccccc21)NCc1ccco1,2.46%
11,CCCn1c(=O)c(C(=O)NN=Cc2ccc(F)cc2)c(O)c2ccccc21,101% (active)
12,Cc1nc2c(-c3ccccc3)c(C)[nH]n2c(=O)c1Cl,5.58%
13,Cc1ccc(O)c(C(=O)C=Cc2ccc3c(c2)OCCO3)c1,-1.13%
14,COC(=O)C1=C(c2ccc(C(C)=O)cc2)CC2CCC1N2C(=O)NCc1ccc(F)cc1 (centres undefined),1.41%
15,CON=Cc1ccc(N2CCOCC2)c([N+](=O)[O-])c1,6.02%
16,COc1ccc(C2=NN(c3nc4ccccc4s3)C(=O)C2)cc1,97.7% (active)
17,O=c1c2ccccc2nc(/C=C/c2ccco2)n1-c1ccccc1O,95.7% (active)
18,CCCCNC(=O)CC1S/C(=N/N=Cc2ccc(OC)cc2)NC1=O (centres undefined),10.5%
19,O=C(Nc1ccc2ccccc2c1)Nc1ccc2snnc2c1,106% (active)
20,CC(C)(C)C1C=C(C(=O)N2CCN(Cc3ccccc3)CC2)OC(OCc2ccc(CO)cc2)C1 (centres undefined),8.07% and 4.07%
21,O=C(NN=Cc1ccc(OC(F)F)cc1OC(F)F)c1ccc(Br)cc1,3.44%
22,COc1ccc2c(c1)C(=O)CC(c1ccccc1)O2 (centres undefined),2.06%
23,C/C(C=Nn1c(-c2cccnc2)n[nH]c1=S)=C\c1ccco1,12.6%

row,Structure (SMILES),inhibition
1,CN1CCN(CCNC(=O)Nc2ccc([N+](=O)[O-])cc2)CC1,2.31%
2,CC(=NN=C(c1ccccc1)c1ccccc1)c1ccco1,7.82%
3,O=C(Cc1ccccc1)NNC1CC(=O)N(c2ccc(Br)cc2)C1=O (centres undefined),4.24%
4,Cc1c(CCO)sc[n+]1CC(=O)OC12CC3CC(CC(C3)C1)C2,4.95%
5,O=C(Cc1ncc(C(F)(F)F)cc1Cl)Nc1cccc(Br)c1,-2.16%
6,Cc1cc(C(=O)NN=Cc2cc(Cl)cc([N+](=O)[O-])c2O)n[nH]1,7.38%
7,CCOC(=O)C1C2COc3ccc(Br)cc3C2N2C(=O)N(c3ccc(C(F)(F)F)cc3)C(=O)[C@@]12C (some centres undefined),-6.79%
8,CC(=NNC(=O)CNC(=O)C1COc2ccccc2O1)c1ccc([N+](=O)[O-])cc1 (centres undefined),2.91%
9,Cc1cccc(NC(=NS(=O)(=O)c2ccccc2)c2ccccc2)n1,-0.262%
10,COCCNC(=O)C1CCCN1S(=O)(=O)c1cccc2cccnc12 (centres undefined),6.77%
11,Cc1nc2ccccc2c(=O)n1-c1ccc(Cl)cc1Cl,2.26%
12,COc1cccc(C(=O)NCC(=O)NN=Cc2c(C)[nH]c3ccccc23)c1,4.11%
13,O=C(NC1CC1)C1=CC(C2CC2)CC(OCCCCO)O1 (centres undefined),6.8% and 1.82%
14,O=C(NN=Cc1ccccc1)c1ccc(CN2C(=O)c3cccc4cccc2c34)cc1,0.745%
15,N#CC1=C(SCc2ccccc2)NC(=O)C(C#N)C12CCCC2 (centres undefined),13.6%
16,O=C(NN=Cc1cc(Cl)cc([N+](=O)[O-])c1O)c1cccc(S(=O)(=O)N2CCOCC2)c1,5.65%
17,CCC(C)N1CCC2(CC1)N=c1c(c3c4c5c(C)c(O)c3c(O)c1=NC(=O)C(C)=CC=CC(C)C(O)C(C)C(O)C(C)C(OC(C)=O)C(C)C(OC)C=CO[C@@](C)(O5)C4=O)N2 (some centres undefined),99.7% (active)
18,COc1ccc(/C=C/C(=O)c2cc(Br)ccc(=O)c2O)cc1,94.3% (active)
19,CC(C)(C=NO)N(O)C=C1C=CC(=O)C=C1,1.68%
20,O=C(NCc1ccccc1)C1=CC(c2ccc(C(F)(F)F)cc2)CC(OCc2ccc(CO)cc2)O1 (centres undefined),5.86%
21,COc1ccc(C=NNC(=O)c2ccccc2OC)cc1COc1ccccc1[N+](=O)[O-],4.25%
22,CCCCN1C(=S)NCC1Cc1ccc(O)cc1 (centres undefined),4.99%
23,N=C1C(c2nc3ccccc3s2)=C(O)CN1NC(=O)c1ccc([N+](=O)[O-])cc1,31.5%

row,Structure (SMILES),inhibition
1,Cc1ccc(OCC(=O)NCCCNC(=O)c2ccco2)cc1C,-1.59%
2,Cc1cccc(-n2c(C)cc(C=NO)c2C)c1,-4.73%
3,N#C/C(=C/c1ccc(Cl)cc1)NC(=O)c1ccccc1,-6.37%
4,S=c1[nH]nc(-c2cccc(Cl)c2)n1N=Cc1ccc(-c2ccccc2Br)o1,10.7%
5,Cc1cc(Cl)ccc1OCCCC(=O)NN=Cc1cccc([N+](=O)[O-])c1,-5.47%
6,CCOC(=O)C=c1sc(=C(C#N)C(=O)OCC)n(-c2ccccc2)c1=O,-0.54%
7,COC(=O)[C@]1(CC(C)C)NC(c2ccc(-c3ccc(F)cc3)c(OC)c2)C2C(=O)N(C)C(=O)C21 (some centres undefined),-2.27%
8,O=C(CC(=O)NN=Cc1ccc(Cl)cc1Cl)NCc1ccccc1,3.6%
9,O=C(NN=Cc1c[nH]c2ccccc12)c1ccc(O)c(O)c1,-0.918%
10,C#C[C@]1(O)CCC2C3CCC4=Cc5nc6nc7ccccc7n6cc5C[C@]4(C)C3CC[C@@]21C (some centres undefined),-13.8%
11,CCN1CC2C3C(=O)N(C)C(=O)C3[C@](Cc3ccccc3)(C1=O)N2C(=O)c1ccccc1 (some centres undefined),1.95%
12,CN(C)c1ccc(C(=NO)C(F)(F)F)cc1,19.2%
13,COC(=O)C(C=NOCc1ccc([N+](=O)[O-])cc1)NC(=O)c1cccc(Cl)c1 (centres undefined),-3.78%
14,CCCn1c(=O)c(-c2ccccc2)c(O)c2ccccc21,4.44%
15,COc1ccccc1NC(=O)c1ccc2nc(N3C(=O)CCC3=O)sc2c1,2.05%
16,S=c1[nH]nc(COc2ccccc2)n1N=C/C=C/c1ccccc1,7.1%
17,COc1cccc(C=NNc2ncnc3c2ncn3Cc2ccccc2)c1O,9.44%
18,COc1ccc(C(=O)NN=Cc2ccc(OC(=O)c3cccc4ccccc34)c([N+](=O)[O-])c2)cc1,95.4% (active)
19,Oc1ccccc1C1=NN(c2ccccc2)C(c2ccccc2)C1 (centres undefined),94% (active)
20,O=S(=O)(NCc1ccccn1)c1ccc(Br)s1,8.79%
